# Reference: PubChem BioAssay
# Results filed as inconclusive are left out. Activity calls are given as the source filed them.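 How the source made its calls, unless noted: active means viability increase at or above a cutoff of the median across tested compounds plus 3 SD (cut at about 8.5% in these data, passing the limit was not always enough); inconclusive means some gains above the cutoff, reason not given; inactive means the rest.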
# Experiment: doxorubicin toxicity protection in MRP-1 cells – H69AR cells, CellTiter-Glo, duplicate, MRP-1 activator project, pilot screen (AID 807);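 further: compound pretreatment 18-22 h then 72 h combined with doxorubicin; 0% = doxorubicin alone and 100% = vehicle without doxorubicin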
# Details: H69AR viability with doxorubicin, CellTiter-Glo luminescence; at 10 µM; active compounds read high
row,SMILES,viability increase
1,COc1ccc(-c2noc(-c3cc(C)cc(C)c3)n2)cc1OC,4.05% (inactive)
2,Cc1c(C(=O)O)nn(-c2ccccc2)c(=O)c1C#N,0.49% (inactive)
3,N#CCCN1CCN(C(=S)c2ccc(-c3cccc(Cl)c3)o2)CC1,-0.32% (inactive)
4,CCCc1nnc(NC(=O)c2ccncc2)s1,0.44% (inactive)
5,Brc1ccccc1-c1nnc(CSc2nnc3sc4ccccc4n23)o1,-3.18% (inactive)
6,C=CCNc1ncnc2c1cnn2-c1ccc(Cl)cc1,2.88% (inactive)
7,C(#Cc1ccccc1)CN1CCN(c2ccccn2)CC1,-1.2% (inactive)
8,CCOc1ccc(-c2nc(CSCC(=O)N3CCN(c4cccc(OC)c4)CC3)c(C)o2)cc1,-2.52% (inactive)
9,COc1cc(Cl)c(S(=O)(=O)N2CCN(Cc3ccc4c(c3)OCO4)CC2)cc1Cl,-2.17% (inactive)
10,Brc1ccc(-c2nnc3ccc(N4CCN(c5ccccc5)CC4)nn23)cc1,-5.11% (inactive)
11,CCCCOc1ccccc1C1NC(=O)NC(C)=C1C(=O)OCCOC (centres undefined),-2.89% (inactive)
12,COc1ccc(OC)c(NC(=O)C2COc3ccccc3O2)c1 (centres undefined),-2.23% (inactive)
13,Cc1c(S(=O)(=O)N2CCc3ccccc3C2)c(=O)n(C)c(=O)n1C,-0.16% (inactive)
14,CCN1CCN(CC(=O)Nc2cccc(C)c2)C(=O)C1=O,-1.01% (inactive)
15,CCOc1ccccc1C(=O)Nc1ccc2nc(N3CCN(c4ncccn4)CC3)cc(C)c2c1,-7.45% (inactive)
16,CCOC(=O)c1ccccc1NC1c2ccccc2C(=O)N1c1ccc(C)cn1 (centres undefined),-2.23% (inactive)

row,SMILES,viability increase
1,COc1ccc(OC)c(-c2cc(C(=O)N3CCN(c4ccccc4)CC3)no2)c1,-2.36% (inactive)
2,CCC(Sc1nc2c(cnn2-c2ccccc2)c(=O)[nH]1)C(=O)OC (centres undefined),-1.58% (inactive)
3,COCCNc1oc(-c2ccccc2Cl)nc1C#N,-0.81% (inactive)
4,O=C(Cn1c(=O)sc2ccccc21)NCc1ccccn1,-1.78% (inactive)
5,C=CCSc1nnc2c(n1)OC=Nc1ccccc1-2,2.06% (inactive)
6,CCc1ccccc1S(=O)(=O)Cc1ccc(C(=O)N2CCN(c3ccccc3OC)CC2)o1,-2.86% (inactive)
7,CCCCCCC1C(C#N)=C(N)OC2=C1C(=O)CC(C)(C)C2 (centres undefined),-2.49% (inactive)
8,CCOC(=O)C1Cn2c(nc3c(c2=O)C2(CCCC2)Cc2ccccc2-3)S1 (centres undefined),-3.9% (inactive)
9,O=C(c1cc(C2CC2)on1)N1CCN(c2ccc(F)cc2)CC1,-1.75% (inactive)
10,COc1cccc(CSc2nc3sc(C)c(C)c3c(=O)n2Cc2ccco2)c1,0.35% (inactive)
11,COc1ccc(-c2n[nH]c(C)c2-c2cnn(-c3ccccc3)c2)c(O)c1,-2.75% (inactive)
12,O=C1C2CCCN2C(c2ccc(F)cc2)N1c1ccc(Cl)cc1 (centres undefined),-2.59% (inactive)
13,CCOc1ccccc1NC1c2ccccc2C(=O)N1c1ccc(C)cn1 (centres undefined),-1.37% (inactive)
14,COc1cc(/C=C/C2=NC(=O)C(C)(C)O2)ccc1O,-7.42% (inactive)
15,O=C(O)c1ccc(CSc2nnc(COc3ccc(Cl)cc3Cl)o2)cc1,2.94% (inactive)
16,N#Cc1c(NC(=O)CCCN2C(=O)c3ccccc3C2=O)oc(-c2ccccc2)c1-c1ccccc1,2.13% (inactive)

# Experiment: viability of HCT116 without oncogenic beta-catenin – human colon tumor cells, pilot screen (AID 823;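 active means cell viability at or below a set limit in both duplicate runs, the limit being the all-compound median minus 4 SD, cut at about 23% in these data, passing the limit was not always enough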;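 further: 0% = wells killed by 20 µM Hyamine and 100% = untreated DMSO cell wells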)
# Details: HCT116 beta-catenin knockout viability, CellTiter-Glo, 60 h; at 10 µM; active compounds read low
row,SMILES,viability
1,COc1ccc(-c2noc(-c3cc(C)cc(C)c3)n2)cc1OC,100% (inactive)
2,Cc1c(C(=O)O)nn(-c2ccccc2)c(=O)c1C#N,98.4% (inactive)
3,N#CCCN1CCN(C(=S)c2ccc(-c3cccc(Cl)c3)o2)CC1,76.9% (inactive)
4,CCCc1nnc(NC(=O)c2ccncc2)s1,103% (inactive)
5,Brc1ccccc1-c1nnc(CSc2nnc3sc4ccccc4n23)o1,96.1% (inactive)
6,C=CCNc1ncnc2c1cnn2-c1ccc(Cl)cc1,106% (inactive)
7,C(#Cc1ccccc1)CN1CCN(c2ccccn2)CC1,98.3% (inactive)
8,CCOc1ccc(-c2nc(CSCC(=O)N3CCN(c4cccc(OC)c4)CC3)c(C)o2)cc1,34% (inactive)
9,COc1cc(Cl)c(S(=O)(=O)N2CCN(Cc3ccc4c(c3)OCO4)CC2)cc1Cl,84.2% (inactive)
10,Brc1ccc(-c2nnc3ccc(N4CCN(c5ccccc5)CC4)nn23)cc1,82.8% (inactive)
11,CCCCOc1ccccc1C1NC(=O)NC(C)=C1C(=O)OCCOC (centres undefined),92.9% (inactive)
12,COc1ccc(OC)c(NC(=O)C2COc3ccccc3O2)c1 (centres undefined),82.7% (inactive)
13,Cc1c(S(=O)(=O)N2CCc3ccccc3C2)c(=O)n(C)c(=O)n1C,103% (inactive)
14,CCN1CCN(CC(=O)Nc2cccc(C)c2)C(=O)C1=O,99.6% (inactive)
15,CCOc1ccccc1C(=O)Nc1ccc2nc(N3CCN(c4ncccn4)CC3)cc(C)c2c1,4.33% (active)
16,CCOC(=O)c1ccccc1NC1c2ccccc2C(=O)N1c1ccc(C)cn1 (centres undefined),72.9% (inactive)

row,SMILES,viability
1,COc1ccc(OC)c(-c2cc(C(=O)N3CCN(c4ccccc4)CC3)no2)c1,96.9% (inactive)
2,CCC(Sc1nc2c(cnn2-c2ccccc2)c(=O)[nH]1)C(=O)OC (centres undefined),91.8% (inactive)
3,COCCNc1oc(-c2ccccc2Cl)nc1C#N,111% (inactive)
4,O=C(Cn1c(=O)sc2ccccc21)NCc1ccccn1,104% (inactive)
5,C=CCSc1nnc2c(n1)OC=Nc1ccccc1-2,97.9% (inactive)
6,CCc1ccccc1S(=O)(=O)Cc1ccc(C(=O)N2CCN(c3ccccc3OC)CC2)o1,37% (inactive)
7,CCCCCCC1C(C#N)=C(N)OC2=C1C(=O)CC(C)(C)C2 (centres undefined),102% (inactive)
8,CCOC(=O)C1Cn2c(nc3c(c2=O)C2(CCCC2)Cc2ccccc2-3)S1 (centres undefined),84.2% (inactive)
9,O=C(c1cc(C2CC2)on1)N1CCN(c2ccc(F)cc2)CC1,96.8% (inactive)
10,COc1cccc(CSc2nc3sc(C)c(C)c3c(=O)n2Cc2ccco2)c1,95.7% (inactive)
11,COc1ccc(-c2n[nH]c(C)c2-c2cnn(-c3ccccc3)c2)c(O)c1,85.2% (inactive)
12,O=C1C2CCCN2C(c2ccc(F)cc2)N1c1ccc(Cl)cc1 (centres undefined),76.5% (inactive)
13,CCOc1ccccc1NC1c2ccccc2C(=O)N1c1ccc(C)cn1 (centres undefined),88.2% (inactive)
14,COc1cc(/C=C/C2=NC(=O)C(C)(C)O2)ccc1O,65.9% (inactive)
15,O=C(O)c1ccc(CSc2nnc(COc3ccc(Cl)cc3Cl)o2)cc1,103% (inactive)
16,N#Cc1c(NC(=O)CCCN2C(=O)c3ccccc3C2=O)oc(-c2ccccc2)c1-c1ccccc1,101% (inactive)
